Laboratory results from PubChem BioAssay (NCI).
Where “and” joins values, the source holds several entries; their conditions need not be identical. Equal values may be shown once. About 83,000 compounds went through this panel and 20% of them were active in at least one assay; those are over-represented in the sample as a whole.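 Plates (96-well) were seeded with cells, treated with compound at one concentration, and incubated for 48 hours before percent growth was determined.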 Calls of active or inactive are those of the source. How the source made its calls: active means growth percent below 10; inactive means the rest.

The compounds below were run on MDA-MB-468 breast (assay: NCI-60 one-dose screen, 48 h (100 = growth as untreated, 0 = no growth, -100 = all killed)). Conditions: 10 µM unless noted.
`CCN(CC)CCS(=O)(=O)CCNc1ccnc2cc(Cl)ccc12` was tested, and the growth was -49.2% (active).
For `COc1ccc2c(c1)C(C)Cc1c(N(C)C)ncnc1N2C` (configuration not stated), the growth was 29.9% (inactive).
For `CCc1cccc(-c2ccccc2)c1`, the growth was 106% (inactive).
In the case of `Cc1nn2c(/C=C3/C(=O)Nc4ccc(Cl)cc43)c(-c3ccccc3)nc2s1`, the growth is reported as 35.7% (inactive).
With `O=C(/C=C/c1ccc(F)cc1)Nc1ncc(Cc2ccc(F)cc2)s1` the growth was 8.11% (active).
With `COc1ccc(C(=O)c2nc3ccccc3n2CC(=O)c2ccc(Cl)cc2)cc1` the growth was 33.8% (inactive).
With `O=C(/C=C1\C(=O)N(Cc2ccc([N+](=O)[O-])cc2)c2ccccc21)c1ccc(OCCN2CCCCC2)cc1` the growth was -63.1% (active).
`C[n+]1ccc(Nc2ccc(NC(=O)c3ccc(Nc4cc[n+](C)c5ccc(N)cc45)cc3)cc2)cc1` was tested, and the growth was 94.8% (inactive).
With `COC(=O)C1CCCN1C(=O)[C@@H]1CCCN1C(=O)[C@H](Cc1c[nH]c2ccccc12)NC(=S)Nc1cc(C(F)(F)F)cc(C(F)(F)F)c1` (some centres not stated) the growth was 44.3% (inactive).
With `OC(CBr)CCBr` (configuration not stated) the growth was 97.4% (inactive).
In the case of `Nc1nc(N)c2cc(S(=O)(=O)c3ccccc3)ccc2n1`, the growth is reported as 49.9% (inactive) and 57.7% (inactive).
`O=C(NCc1ccc(F)cc1)C1CN(c2ccc(Cl)cc2)N(c2ccc(Cl)cc2)C1=O` (configuration not stated) was tested, and the growth was 43.1% (inactive).
